Source: the supplement of paper PMC11417369
In all, about 25,000 sequences were measured (“ln(normalized median fluorescence intensity)”: median about 6.7, highest 2% from about 10 on). Shown is part of a subset that was picked to be rich in the highest values.

system: PfHDP1 homeodomain (GST-tagged); assay: gcPBM binding intensity (ln(normalized median fluorescence intensity)); higher = stronger DNA binding
Procedure, shortened: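 Binding of GST-tagged P. falciparum DNA-binding domains, expressed in E. coli and used at about 25 μg on average, was carried out for 1 h in 1× PBS containing 1% milk, 0.2 mg/ml BSA, 0.5% salmon testes DNA and 0.03% Triton X-100. The target was an Agilent 4 × 180k array of primer-extended double-stranded 36-bp intergenic genomic probes plus negative controls, read with Alexa488 anti-GST antibody at 488 nm. Binding intensity is the highest Masliner-normalised natural-log median intensity across replicate spots of either probe orientation.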

Row | Sequence | gcPBM binding intensity (ln)
1 | TGTGTTCATATATGCACACGCATATATATTATTGTT [CACACA_site3822] | 9.67
2 | TTCAAGATTTATTATACACACATATTAATATATATA [CACACA_site573] | 6.83
3 | TGAATGCTTTTATGCACACGTACAAAAATATTATAT [CACACA_site2668] | 10.4
4 | AATTTTTTTTTTTTGTTGCACTTTTAGAGTTTTAAT [GTGCAC_site9519] | 7.37
5 | ATACATATATATGTGTGTACATATGTGTATACATTT [XGTACX_site6544] | 6.84
6 | GTTGCACAATGTTACACACACAATATAGATCGTTAA [CACACA_site6717] | 9.91
7 | TATGTGCATATAAACTCACACATTGTATATTACATG [CACACA_site6106] | 10.9
8 | TATATTCATAATATTACACACGTTCATTTATTTTAA [CACACA_site2031] | 6.67
9 | AAATGTGTTAATGTGCGTACACATATATATAATATT [XGTACX_site2792] | 6.66
10 | ATATAATCTGAGTGCACACAAATAAATAAACATACA [CACACA_site422] | 10.2
11 | ATAAAATAATCTTATGCACACCAAAAATTTATATAA [CACACA_site8332] | 10.4
12 | TATATATTTCGGTGTGCACACTTTTTATTTTTATCC [CACACA_site1726] | 10.7
13 | GCACAAATATATATATATATATATATATATATATAT [GTGCAC_negctrl_site661] | 9.39
14 | TTTCAAATGGAATGTGTGCACATAAATGTAAATAAA | 10.8
15 | TTTTAATTGTTTATTTGTACATATGTTTAATTATAT [XGTACX_site571] | 6.79
16 | ACGTTAGGCTTATTTGCACACTTGTATTATAATTTT [CACACA_site1317] | 10.3
17 | AATGATACTTAGGGGCATGTCTCTGGGGGCATAACC [CACACA_negctrl_site591] | 6.63
18 | CATAAATTAATAGTCACACACGTATTTTTTATATAT [CACACA_site2526] | 6.16
19 | TAAATGTCCTTATTTGCACACACACCCATAAGAAAT [CACACA_site3185] | 10.4
20 | AATCTAATATAATGCACACATAAAAAAAAAATCAAA [CACACA_site2714] | 10.2
21 | TCACTTTTTATTAAATGTACATGCTTTCATTTTCAT [XGTACX_site8139] | 6.78
22 | TATATATATATATATGCATGTACATATATTTGTTAT [TGCATGCA_site379] | 9.2
23 | TTTTATGTTCTTAATGCACACTTATAAGTATCTTAT [CACACA_site4895] | 10.6
24 | ACGGACAATACGGAAACACACAAGTTATTTTATCAT [CACACA_site7310] | 6.21
25 | TAAATTAATACCTATGCACACATTTTTTTTTTTAAA [CACACA_site1238] | 8.59
26 | TATTTTATCATTTGCACACGCACACCCACATAAAAA [CACACA_site354] | 10.5
